Assay [1] has as its system Zika virus NS2B-NS3 protease (unlinked complex). The assay can be described thus: Primary screen GU Rhodamine qHTS for Zika virus inhibitors: Unlinked NS2B-NS3 protease assay (AID 1347159). Further: nearly all actives have a fitted effect of over 60% in size. The gist of the method:
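Unlinked NS2B/NS3, 25 nM; Rhod110 peptide, 1.5 microM; compounds, up to 114 microM. Reaction run 15 min at RT in 10 mM Tris-HCl pH 8.0, 0.01% Tween 20; kinetic fluorescence change fitted with a 4-parameter Hill model.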
For orientation: qHTS replaces the single test concentration by a dilution series.

The test system of assay [2] is Zika virus NS2B-NS3 protease (linked construct). Kind of assay: Primary screen NINDS Rhodamine qHTS for Zika virus inhibitors (AID 1347160). Further: nearly all actives have a fitted effect of over 55% in size. The gist of the method: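 Single-chain NS2B-NS3 protease, 25 nM, pH 8.0; compounds preincubated 15 min. Activity: Rhodamine110 release from 1.5 microM substrate over 15 min, room temperature, data fitted to 4-parameter Hill.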

Inconclusive results are not listed. Entries that show only a call come without a potency. Unmarked numbers belong to inactive results. The source made the active and inactive calls. The call rests on the fitted dose curve; in most records, active means well fitted inhibition curve with a large enough effect; inconclusive means small, poorly fitted or top-dose-only effect; inactive means no such curve, though single readings can be large or run the other way. Where a SMILES comes first, the peptide text is derived from it.

As to `COc1cc(CC2COC(c3ccc(OC4OC(CO)C(O)C(O)C4O)c(OC)c3)C2CO)ccc1O` (configuration not stated), the Potency entry in assay [1] and in assay [2] was “inactive” each time.

Regarding `CC1CCC2C(C(=O)O)=CC3(O)CC(C)(C)CC123` (configuration not stated), the Potency result in assay [1] and in assay [2] was “inactive” each time.

Take `CC(NC(=O)c1ccccc1N)C(=O)O` (configuration not stated): the Potency entry in assay [1] and in assay [2] was “inactive” each time.

For `COc1ccccc1CN[C@H]1CCCN[C@H]1c1ccccc1`, the Potency result in assay [1] and in assay [2] was “inactive” in each case.

Consider `CC1(C)CCC2(C(=O)O)C(O)CC3(C)C(=CCC4C5(C)CCC(OC6OC(CO)C(O)C(O)C6OC6OC(CO)C(O)C(O)C6OC6OCC(O)(CO)C6O)C(C)(C)C5CCC43C)C2C1` (configuration not stated), for which the Potency result in assay [1] and in assay [2] was “inactive” each time.

With `O=C(C[C@@H]1C(C(=O)O)=CO[C@@H](O[C@@H]2O[C@H](CO)[C@@H](O)[C@H](O)[C@H]2O)/C1=C\CO)OCCc1ccc(O)c(O)c1`, the Potency result in assay [1] and in assay [2] was “inactive” each time.

Turning to `C=C(C(=O)O)C1CC(O)C2(C)CCCC(C)(O)C2C1` (configuration not stated), the Potency entry in assay [1] and in assay [2] was “inactive” in each case.

Take `Cc1occc(=O)c1O[C@@H]1O[C@H](CO)[C@@H](O)[C@H](O)[C@H]1O`: the Potency entry in assay [1] and in assay [2] was “inactive” in each case.

Consider `CC1(O)CCC2C(C3C1CCC3(C)O)C2(C)C` (configuration not stated), for which the Potency result in assay [1] and in assay [2] was “inactive” throughout.

Turning to `COc1ccc2c(c1)N1C(=O)C[C@@]34C=CC[N@+]5([O-])CC[C@H]2[C@H](CC3)[C@@]145`, the Potency result in assay [1] and in assay [2] was “inactive” throughout.

For `CC(=O)N[C@H](Cc1c[nH]c2ccccc12)C(=O)OCc1cc(C(F)(F)F)cc(C(F)(F)F)c1`, the Potency entry in assay [1] and in assay [2] was “inactive” throughout.

With `COC(=O)C1=CO[C@@H](O[C@@H]2O[C@H](CO)[C@@H](O)[C@H](O)[C@H]2O)/C(=C\CO)[C@@H]1CC(=O)OCCc1ccc(O)cc1`, the Potency entry in assay [1] and in assay [2] was “inactive” throughout.

Take `Cc1ccc(-c2c(-c3nn(C)c4ncnc(N5CCC(N6CCCCC6)C5)c34)cnn2C)cc1` (configuration not stated): the Potency entry in assay [1] and in assay [2] was “inactive” throughout.

`N#CC1C(=O)N=C(c2cc(Cl)ccc2O)C=C1c1cc(OCc2ccccc2)cc(OCc2ccccc2)c1` (configuration not stated): the Potency result in assay [1] and in assay [2] was “inactive” throughout.

On to `C[C@]12CCC[C@](C)(C(=O)O)C1CCC13CC(CO)C(CCC12)C3` (some centres not stated), for which the Potency entry in assay [1] and in assay [2] was “inactive” in each case.

In the case of `CC1(C)CCCC2(C)c3c4c(c(=O)oc(=O)c3=CCC12)=CCC1C(C)(C)CCCC41C` (configuration not stated), the Potency result in assay [1] and in assay [2] was “inactive” in each case.

Consider `CC1=C2CC(C)(C)CC2C(O)C2=C(C1)C(=O)OC2O` (configuration not stated), for which the Potency result in assay [1] and in assay [2] was “inactive” in each case.

Consider `CC(=O)O[C@H]1C[C@@H](O)C(C)(C)C2C[C@@H](OC(C)=O)[C@]3(C)C(CC[C@@]4(C)[C@H](c5ccoc5)OC(=O)[C@H]5O[C@]543)[C@]21C` (some centres not stated), for which the Potency result in assay [1] and in assay [2] was “inactive” each time.

On to `C/C=C/C=C/[C@@H]1O[C@](O)([C@H](CC)C(=O)NC/C=C/C=C(\C)[C@@H](OC)[C@@H](C)[C@@H]2O[C@H](/C=C/C=C/C=C(\C)C(=O)c3c(O)ccn(C)c3=O)[C@H](O)[C@@H]2O)[C@H](O)[C@H](O)C1(C)C`, for which the Potency entry in assay [1] and in assay [2] was “inactive” each time.

In the case of `CC(C)c1c(NC(=O)Nc2ccc(Cl)cc2)c(=O)n(-c2ccccc2)n1C`, the Potency entry in assay [1] and in assay [2] was “inactive” throughout.

As to `CC(=O)OCC1OC(O[C@H]2CC[C@@]3(C)C(CC[C@]4(C)C3CC=C3[C@@H]5CC(C)(C)CC[C@]5(C(=O)O)CC[C@]34C)[C@]2(C)CO)C(O)C(O)C1OC1OC(C)C(O)C(OC2OCC(O)C(O)C2O)C1O` (some centres not stated), the Potency entry in assay [1] and in assay [2] was “inactive” throughout.

Take `O=C(Nc1ccc(N2CCC(C(=O)N3CCOCC3)CC2)cc1)c1cnc(Oc2ccccc2)nc1`: the Potency result in assay [1] and in assay [2] was “inactive” each time.

`C=C1CCC2C(C)(C(=O)OC)CCCC2(C)C1CCC1=CCOC1=O` (configuration not stated): the Potency entry in assay [1] and in assay [2] was “inactive” throughout.

For the compound `C/C=C/C1OC2=C(C(=O)OC2(C)O)C(O)C1O` (configuration not stated), the Potency result in assay [1] and in assay [2] was “inactive” each time.

Regarding `CC1CCC2(C(=O)OC3OC(CO)C(O)C(O)C3O)CCC3(C)C(=CCC4C5(C)CCC(O)C(C)(CO)C5CCC43C)C2C1(C)O` (configuration not stated), the Potency result in assay [1] and in assay [2] was “inactive” each time.

On to `C/C=C(\C)C(=O)OCC1OC(OC2OC(CO)C(O)C(O)C2O)C(O)C(O)C1O` (configuration not stated), for which the Potency result in assay [1] and in assay [2] was “inactive” each time.

As for `Cn1cc(Nc2cnccc2C(=O)O)c2cccnc21`, the Potency result in assay [1] and in assay [2] was “inactive” each time.

Regarding `C[C@]1(OC(=O)/C=C/c2ccc(O)cc2)C[C@@H](O)[C@]2(O)C=CO[C@@H](O[C@@H]3O[C@H](CO)[C@@H](O)[C@H](O)[C@H]3O)C12` (some centres not stated), the Potency result in assay [1] and in assay [2] was “inactive” throughout.

Consider `COc1ccc(NC(=O)c2ccc(-c3ccc(C(N)=O)cc3C)cc2)cc1N1CCN(C)CC1`, for which the Potency result in assay [1] and in assay [2] was “inactive” each time.

For the compound `COC(=O)C1=CO[C@@H](O[C@@H]2O[C@H](CO[C@@H]3O[C@H](CO)[C@@H](O)[C@H](O)[C@H]3O)[C@@H](O)[C@H](O)[C@H]2O)[C@@H]2C(CO)=CC[C@H]12`, the Potency result in assay [1] and in assay [2] was “inactive” throughout.

`CC(C)C1NC(=O)CNC(=O)C2CCCN2C(=O)C(Cc2c[nH]c3ccccc23)NC(=O)CNC(=O)C(Cc2ccc(O)cc2)NC(=O)CNC1=O` (configuration not stated) (cyclo(GVGYGWP); configuration not given here): the Potency result in assay [1] and in assay [2] was “inactive” in each case.

For the origin of these results see PubChem BioAssay (NCATS).
